Our source for the INHIBITION values is ChEMBL document CHEMBL4513216, “Probing the Open Global Health Chemical Diversity Library for Multistage-Active Starting Points for Next-Generation Antimalarials” (ACS Infect Dis, 2020).

Structures are written as SMILES. Out of some 65,000 compounds screened, about 2,100 (3.2%) showed an effect of 50% or more. The median lay at about -52%. Many of the other results were omitted from the sample, so strong results are more common in it than they were.

The subject of this assay is Plasmodium falciparum. Kind of assay: Screen against P. falciparum Asexual Blood Stage (ABS), at 5uM. It is filed as functional, Dd2. Conditions: tested at 5 uM.
In the case of `Clc1cc(Cl)cc(OCCN2CCC(n3cncn3)CC2)c1`, the INHIBITION is 33.8%.

`Cc1cc(N2CCCC(N(C)C)C2)n2nccc2n1` (stereo not given): the INHIBITION is given as -65.1%. For `Cc1ccc(C(=O)NC2CCN(C(=O)Nc3ccncc3)CC2)o1` the value was -195%; for `Cc1nn(CCO)c(C)c1CNC1CCCCc2ccccc21` (stereo not given), -4.05%.

Take `Cc1nc(-c2ccccc2)cc(C2CCNCC2)n1`: the INHIBITION is recorded as 57.8%. For `CN1CCN(C(=O)c2occc2CN2C(=O)Cc3ccccc32)CC1` the value was 54.3%; for `COc1cc(N2CCC3(CC2)CN(CCO)c2ccccc23)ncn1`, 47.1%; for `CC(C)(C)n1cc(CNc2ccc(CNS(C)(=O)=O)cc2)cn1`, -25.8%. For `Cc1cc(CN(C)Cc2ncc(-c3ccccc3)o2)no1` the value was -107%; for `O=C(CCc1nnc2ccccn2c1=O)NCc1ccc2c(c1)OCO2`, -108%. As to `O=C(CC1CC1)N1CCC2(CCCN(CCOc3ccccc3)C2)C1` (stereo not given), the INHIBITION is 57.8%. For `O=C(N[C@H]1CN(c2nc(CO)cs2)C[C@@H]1C1CC1)C1CCCCC1` the value was -26.4%. To `Fc1ccccc1CNc1ccnc(C2CCNCC2)c1` belongs 66.5%; to `O=C(NCCc1cccs1)[C@H]1CO[C@H]2CCN(C3CCC3)C[C@H]2C1`, -9.07%; to `Cc1cc(C)nc(NCCC(=O)NCCn2ccnc2C)n1`, -55.9%. To `CCc1cc(N(C)Cc2noc(CC(C)C)n2)ncn1` belongs -78.3%; to `CC1(C)[C@@H]2CC=C(CN3CCCn4nc(C(=O)NCCO)cc4C3)[C@H]1C2`, -43.4%. Turning to `CC(C)CNC(=O)CC1(Cn2cnnn2)CCCCC1`, the INHIBITION is -92.1%. For `CCCN(C(=O)c1cnccn1)c1nc2c(s1)CCc1c-2cnn1C` the value was -28.8%; for `CCN(CC)C(=O)C1CCN(c2ccc(Cl)cc2C#N)CC1`, -147%. For `Cc1nc(COC[C@H]2CCC[C@]23CN(CC2CC2)CCO3)cs1` the value was 32.7%; for `Cc1ncc(CN(C)CC(O)c2ccc(OC(F)(F)F)cc2)s1` (stereo not given), 64%; for `Cc1nc2c(c(NCC(O)C(F)(F)F)n1)CCNCC2` (stereo not given), -121%. On to `FC(F)c1nnc2ccc(N3CCC4(CCOC4)C3)nn12` (stereo not given), for which the INHIBITION was -52.7%. `CC1CCCN(S(=O)(=O)NCCNC(=O)c2ncccc2O)C1` (stereo not given): the INHIBITION was -122%.

Regarding `CN(C)Cc1noc2c1CN(Cc1ccc[nH]1)CC2`, the INHIBITION is given as -77.5%. To `CCOc1ncccc1CNCc1c(C(C)C)nn(C)c1N(C)C` belongs -7.19%.

As to `CNS(=O)(=O)c1cccc(C(C)NCc2ccco2)c1` (stereo not given), the INHIBITION was 2.96%. For the compound `CC(C)(C)c1nccc(N2CCC(OCCN3CCCCC3)C2)n1` (stereo not given), the INHIBITION is 62.5%.

For `Cc1nn(C)c(Cl)c1CNCc1cccnc1N1CCOCC1`, the INHIBITION was -69.2%. To `Cc1nccn1-c1ccc(N2CCC(NC(C)CC(C)C)CC2)cc1` (stereo not given) belongs 30.2%.

Turning to `O=C(c1ccccn1)N1CCC2(COc3ncccc3S(=O)(=O)N2)C1` (stereo not given), the INHIBITION is -69.3%.

As for `Cc1cc(CN2CCc3c(CNc4ncccn4)cncc3C2)oc1C`, the INHIBITION is 0.619%.

`C=C1C(C)(C)[C@@H]2CC[C@]1(C(=O)N1CCC(n3cc(CO)nn3)CC1)C2`: the INHIBITION is -90.8%. For `Cc1cccc(CN2CCc3c(COCC(=O)N(C)C)nn(C)c3C2)n1` the value was -107%; for `COc1cccc(OCCc2nc3c(cc2C(N)=O)CCC3)c1`, -58.5%. Consider `CCN(Cc1ccccc1)C(=O)CCN1CC(O)C1`, for which the INHIBITION is listed as -76.9%. For `CC(C)Cc1noc(CN(C)c2cc(N(C)C)ncn2)n1` the value was 50.4%; for `Cc1nc2ccn(C(C)C)c(=O)c2cc1C(=O)O`, -39.7%; for `Cc1noc(C)c1CN1CCC2(CC1)NC(=O)CC2c1ccccc1` (stereo not given), -39.2%. To `O=C(C1CC1)N1C[C@H]2CCCN(S(=O)(=O)c3ccc4c(c3)CCC4)[C@H]2C1` belongs -49.4%. To `COc1ccc(CN(C)C(=O)Cc2c(C)nn(C)c2C)cc1F` belongs -154%; to `Cn1cc(CNC(=O)C2CCCN(Cc3cccc(F)c3)C2)cn1` (stereo not given), -59.1%; to `COc1cc(OC)cc(-c2cccc3c2OC(CN)C3)c1` (stereo not given), 68.3%. As to `O=C(c1cscn1)N1CCCC2(CCN2Cc2cccc(F)c2)C1` (stereo not given), the INHIBITION is given as 26.8%. To `C/N=C1/c2cc3cc(OC)ccc3n2CCN1Cc1ccccc1` belongs 25.3%; to `Cc1cccc(C2(CNC(=O)CO)CCCC2)c1`, -108%. For `COc1ccc(C(=O)N2C[C@@H](c3ccccc3)[C@@H]3NCCCC[C@@H]32)cc1` the value was -70.2%; for `CC(C)CNC(=O)C1(Cc2ccccc2-c2ccccc2)CCNC1` (stereo not given), 52%; for `CCCN1CCC(CNC(=O)C2(c3cc(C)cc(C)c3)CCC2)C1` (stereo not given), 41.6%.

Regarding `CNC(=O)C1Cn2ccnc2C2(CCN(Cc3nccs3)CC2)O1` (stereo not given), the INHIBITION is -118%.

Turning to `N[C@@H]1CC[C@@H]1NC(=O)c1ccccc1OC(F)(F)C(F)F`, the INHIBITION is given as 42.2%. `CC(C)N(C)Cc1cnc2n1CCN(C(=O)Cc1ccsc1)C2`: the INHIBITION is -45.1%.

As to `O=C(Cc1ccsc1)N1C[C@H]2CCC[C@@]2(COCc2ccccn2)C1`, the INHIBITION is listed as -116%.

Consider `CN(Cc1ccco1)[C@@H]1CN(Cc2cnn(C)c2)[C@@H]2CCCO[C@H]12`, for which the INHIBITION is 27.3%.
